Experimental data published in PubChem BioAssay (EPA / NIEHS).
Inconclusive results are not listed. Activity calls are given as the source filed them. Rule for the calls: active = hit-call score of the fitted dose curve at least 0.9, where 1 is the maximum; inconclusive = response in the unintended direction; inactive = score below 0.9.

Test system: not listed separately
Test: NVS_IC_rCaBTZCHL: NovaScreen (NVS) Ion Channel Assay for Calcium Channel, Type L, Benzothiazepine Site (CaBTZCHL) (AID 2283337)
Method in brief: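 Scintillation counting of filter-bound radioligand gave the read-out, with reduced binding versus DMSO scored as activity. Membranes came from rat cortex and were read 1.5 h after compound addition. Chemicals were screened first in duplicate at 25 uM.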

Row | SMILES | outcome | AC50
1 | O=Cc1cccc(Oc2ccccc2)c1 | inactive | –
2 | C=C(C)C(=O)[O][Sn]([CH2]CCC)([CH2]CCC)[CH2]CCC | – | 12.8 µM (active)
3 | CCC(=O)C(CC(C)N(C)C)(c1ccccc1)c1ccccc1 (configuration not stated) | – | 1.16 µM (active)
4 | Cn1sc(Cl)cc1=O | inactive | –

Molecular target: rat Gamma-Aminobutyric Acid Type A Receptor BDZ, alpha 6 site (GABARa6), Gabra6 (gene 29708) (UniProt P30191)
Test: NVS_LGIC_rGABARa6: NovaScreen (NVS) Ligand-Gated Ion Channel Assay for rat Gamma-Aminobutyric Acid Type A Receptor BDZ, alpha 6 site (GABARa6) (AID 2283339)
Experimental: NVS_LGIC_rGABARa6 is a biochemical, single-readout assay that uses extracted gene-proteins from Rat cerebellar membranes in a tissue-based cell-free assay. Measurements were taken 1 hour after chemical dosing in a 48-well plate.NVS_LGIC_rGABARa6 is one of one assay component(s) measured or calculated from the NVS_LGIC_rGABARa6 assay. It is designed to make measurements of radioligand binding, a form of binding reporter, as detected with scintillation counting signals by Filter-based radiodetection technology.Data from the assay component NVS_LGIC_rGABARa6 was analyzed into 1 assay endpoint. This assay endpoint, NVS_LGIC_rGABARa6, was analyzed in the positive analysis fitting direction relative to DMSO as the negative control and baseline of activity. Using a type of binding reporter, loss-of-signal activity can be used to understand changes in the binding as they relate to the gene Gabra6. Furthermore, this assay endpoint can be referred to as a primary readout, because the performed assay has only produced 1 assay endpoint. To generalize the intended target to other relatable targets, this assay endpoint is annotated to the ion channel intended target family, where the subfamily is ligand-gated ion channel.
Binding assays used specific radioligands (tritiated, iodinated) with non-radioactive competitive displacement ligands in agonist or antagonist protocols (as indicated) and various reference compounds and inhibitors to titrate specific binding to receptors and transporters. Most enzyme assays (CYPs, kinases, phosphatases, proteases, HDACs) used recombinant protein and specific substrates (fluorescence mostly, some colorimetric and radioactive) and inhibitors, followed by a biochemical separation of substrate and product. All assays for the biochemical HTS were initially run in duplicate at a single concentration (10 uM for CYP450 assays and 25 uM for all others). […]

Chain of rat Gamma-Aminobutyric Acid Type A Receptor BDZ, alpha 6 site (GABARa6), Gabra6 (gene 29708) (P30191 whole entry, looked up): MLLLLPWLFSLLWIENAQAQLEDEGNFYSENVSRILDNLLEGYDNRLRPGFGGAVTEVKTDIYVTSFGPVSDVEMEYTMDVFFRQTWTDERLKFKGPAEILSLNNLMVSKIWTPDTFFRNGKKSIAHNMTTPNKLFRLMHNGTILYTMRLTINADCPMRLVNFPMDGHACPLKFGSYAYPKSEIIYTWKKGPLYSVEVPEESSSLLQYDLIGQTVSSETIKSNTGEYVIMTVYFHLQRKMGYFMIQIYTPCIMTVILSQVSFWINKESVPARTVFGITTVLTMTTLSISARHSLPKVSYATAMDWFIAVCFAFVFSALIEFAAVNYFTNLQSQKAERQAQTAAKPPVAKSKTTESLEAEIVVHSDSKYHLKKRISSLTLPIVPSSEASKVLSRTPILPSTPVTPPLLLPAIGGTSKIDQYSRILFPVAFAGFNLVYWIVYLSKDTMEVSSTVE

Row | SMILES | outcome
5 | CCC(=O)c1ccccc1 | inactive
6 | CN(C)N=O | inactive
7 | Cn1sc(Cl)cc1=O | inactive
